Data published in PubChem BioAssay (Tox21).
Inconclusive results are not listed. A number with no mark means an inactive call. Calls follow the shape of the dose curve; as a rule, active = well fitted curve in the direction sought with a large enough effect in the repeat runs; inconclusive = weak or mixed curves; inactive = no such curve, though single readings can be large; an effect the other way counts as inactive or inconclusive.
% is scaled to controls: 0 for no effect and ±100 for the full control effect.

Assay: qHTS assay to identify small molecule antagonists of the estrogen related receptor signaling pathway with the pleiotropic PPARgamma coactivator (PGC) cell viability counter screen (AID 1224822)
Conditions: ERR/PGC reporter cell line viability counter screen; series mostly up to 46.1 µM; viability change, negative = cytotoxic: at the top concentration
Procedure, shortened: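 Fluorescence read-out of CellTiter-Fluor after 30 min at 37 C; PGC/ERR cells, 2,000 per well, had been exposed to DMSO-dissolved compounds for 17.5 h following a 6 h pre-incubation.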
In the case of `CN(CCOc1ccc(NS(C)(=O)=O)cc1)CCc1ccc(NS(C)(=O)=O)cc1`, the “viability change, negative = cytotoxic” value is reported as 11.4%.
With `Cc1cc(C(C)(C)C)c(O)c(C)c1CC1=NCCN1` the “viability change, negative = cytotoxic” value was 4.79%.
In the case of `NC(CO)C(=O)NNCc1ccc(O)c(O)c1O` (stereo not drawn), the “viability change, negative = cytotoxic” value is reported as 3.99%.
For `O=C(CCNNC(=O)c1ccncc1)NCc1ccccc1`, the “viability change, negative = cytotoxic” value was 2.31%.
With `CC(C)NCC(O)COc1cccc2[nH]ccc12` (stereo not drawn) the “viability change, negative = cytotoxic” value was -2.73%.
In the case of `N[C@@H](COP(=O)(O)O)C(=O)O`, the “viability change, negative = cytotoxic” value is reported as 9.83%.
For `CCOC(=O)c1ncn2c1CN(C)C(=O)c1cc(F)ccc1-2`, the “viability change, negative = cytotoxic” value was 7.15%.
In the case of `CCCN1C[C@H](CSC)C[C@@H]2c3cccc4[nH]cc(c34)C[C@H]21`, the “viability change, negative = cytotoxic” value is reported as 0.12%.
For `CC(C)NCC(O)COc1ccc(COCCOC(C)C)cc1` (stereo not drawn), the “viability change, negative = cytotoxic” value was 12.1%.
With `CN1CCN(CC(=O)N2c3ccccc3C(=O)Nc3cccnc32)CC1` the “viability change, negative = cytotoxic” value was 9.34%.
With `COc1ccc(C2CNC(=O)C2)cc1OC1CCCC1` (stereo not drawn) the “viability change, negative = cytotoxic” value was 8.65%.

Assay: qHTS assay to identify small molecule antagonists of the estrogen related receptor (ERR) signaling pathway from Tox21 library - cell viability counter screen (AID 1224834); also: nearly all actives have a fitted effect of over 30% in size
Conditions: ERR reporter cells viability, CellTiter-Fluor, 17.5 h; series mostly up to 92.4 µM; viability change, negative = cytotoxic: at the top concentration
Procedure, shortened: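 Multiplexed viability counter screen in ERR cells: 17.5 h compound exposure at 37 C, CellTiter-Fluor added, 30 min at 37 C/5% CO2, fluorescence read.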
With `CN(CCOc1ccc(NS(C)(=O)=O)cc1)CCc1ccc(NS(C)(=O)=O)cc1` the “viability change, negative = cytotoxic” value was 4.03% [at 42.5 µM].
With `CCCCCCOC(=O)CC` the “viability change, negative = cytotoxic” value was 6.18%.
With `O=S(=O)(O)CCN1CCN(CCO)CC1` the “viability change, negative = cytotoxic” value was 6.75%.
In the case of `Cc1cc(C(C)(C)C)c(O)c(C)c1CC1=NCCN1`, the “viability change, negative = cytotoxic” value is reported as 0.157% [at 42.5 µM].
For `CC(C)(C)c1n[nH]c(=S)n(N)c1=O`, the “viability change, negative = cytotoxic” value was -0.635%.
In the case of `CCC(C)NC(N)=O` (stereo not drawn), the “viability change, negative = cytotoxic” value is reported as 0.282%.
In the case of `Oc1cn2c(n1)Nc1ccc(Cl)c(Cl)c1C2`, the viability change, negative = cytotoxic is reported as 0.934% [at 19 µM].
`Cc1nc2n(c(=O)c1CCN1CCC(c3noc4cc(F)ccc34)CC1)CCC[C@H]2O` gave a viability change, negative = cytotoxic of 0.131% [at 19 µM].
For `NS(=O)(=O)c1ccc(NC(=O)CCC(=O)O)cc1`, the “viability change, negative = cytotoxic” value was 2.9% [at 42.5 µM].
For `C=C(C)C(=O)OCC(C)(C)COC(=O)C(=C)C`, the “viability change, negative = cytotoxic” value was 1.14%.
For `CCCCCCCCSCC`, the “viability change, negative = cytotoxic” value was -0.419%.
In the case of `C=C(C)C1CCC(C)(O)CC1` (stereo not drawn), the “viability change, negative = cytotoxic” value is reported as 0.147%.
With `On1nnc2ccccc21` the “viability change, negative = cytotoxic” value was 0.25%.
In the case of `NC(CO)C(=O)NNCc1ccc(O)c(O)c1O` (stereo not drawn), the “viability change, negative = cytotoxic” value is reported as -1.38% [at 42.5 µM].
With `O=C(CCNNC(=O)c1ccncc1)NCc1ccccc1` the “viability change, negative = cytotoxic” value was 2.13% [at 42.5 µM].
Compound `N[C@@H](COP(=O)(O)O)C(=O)O` has a viability change, negative = cytotoxic of -0.524% [at 19 µM].
With `O=C1CC(c2ccc(Cl)cc2)CC(=O)N1` the “viability change, negative = cytotoxic” value was -0.171% [at 42.5 µM].
With `CCOc1cc(NC(C)=O)ccc1C(=O)OC` the “viability change, negative = cytotoxic” value was 5.23% [at 42.5 µM].
With `CC(C)N(c1ccccc1)C(C)C` the “viability change, negative = cytotoxic” value was -6.37%.
With `CC(C)(C)c1nnc(NS(=O)(=O)c2ccc(N)cc2)s1` the “viability change, negative = cytotoxic” value was 6.73% [at 42.5 µM].
In the case of `C=CCCCCCCCCCCCC`, the “viability change, negative = cytotoxic” value is reported as 3.94%.
For `CCCN1C[C@H](CSC)C[C@@H]2c3cccc4[nH]cc(c34)C[C@H]21`, the “viability change, negative = cytotoxic” value was -9.56% [at 42.5 µM].
With `CC(C)NCC(O)COc1ccc(COCCOC(C)C)cc1` (stereo not drawn) the “viability change, negative = cytotoxic” value was -1.87% [at 42.5 µM].
With `COCCOCCOCCOCCOCCO` the “viability change, negative = cytotoxic” value was -1.4%.
For `N#Cc1ccc(C(=O)O)cc1`, the “viability change, negative = cytotoxic” value was 2.95%.
`CN1CCN(CC(=O)N2c3ccccc3C(=O)Nc3cccnc32)CC1` gave a viability change, negative = cytotoxic of 2.62% [at 8.39 µM].
With `CCCCCCCCOS(=O)(=O)O` the “viability change, negative = cytotoxic” value was 1.56%.
With `CC(=O)NCc1c(I)c(NC(C)=O)c(I)c(C(=O)O)c1I` the “viability change, negative = cytotoxic” value was 4.76% [at 42.5 µM].
In the case of `COc1cc(C(=S)N2CCOCC2)cc(OC)c1OC`, the “viability change, negative = cytotoxic” value is reported as 4.31% [at 42.5 µM].
For `COc1ccc(C2CNC(=O)C2)cc1OC1CCCC1` (stereo not drawn), the “viability change, negative = cytotoxic” value was 2.78% [at 42.5 µM].
In the case of `CC(C)(C)NC(N)=O`, the “viability change, negative = cytotoxic” value is reported as 1.43%.
With `Cc1ccc(C=O)cc1C` the “viability change, negative = cytotoxic” value was -2%.
